SMN2 splice enh – SMN2 splice variant enhancement; AID 1458; HEK293 SMN2-luciferase splicing reporter, luminescence, 30-36 h; Potency, µM (titrated, usually from 46.1 µM), without a hit: at the highest dose activity change, positive = activation, actives largely listed as activators; actives 2.8% (n = 210,000); also: % of control where 0% means no effect; nearly all actives have a fitted effect of over 55% in size
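HEK293 cells carry an SMN2 […]–luciferase reporter in which exon 7 inclusion puts luciferase in frame. Cells were plated 10-12 h before compound addition, then incubated 30-36 h at 37C. ONE-Glo luminescence was read; sodium butyrate at 4.5 mM final served as control.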
ELG1 genotoxic – genotoxicity induction in ELG1-luciferase HEK293T cells; HEK293T ELG1-luciferase reporter, luminescence, 16 h; Potency, µM (series often up to 46 µM), inactives show top-dose activity change, positive = activation, actives largely listed as activators; actives 1.3% (n = 330,000); AID 504466; also: % of control where 0% means no effect; nearly all actives have a fitted effect of over 60% in size
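HEK293T cells expressing luciferase-tagged ELG1 were exposed to compound or DMSO vehicle for 16 hr at 37 °C and 5% CO2. Luciferase activity was then measured with ONE-Glo after 30 min at room temperature.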
Rab9 prom act – Rab9 promoter activation. actives 2.8% (n = 320,000). AID 485297. Huh7 Rab9 promoter-luciferase reporter, luminescence, 24 h. Potency, µM (titrated, usually from 9.22 µM), inactives show at the top dose activation, negative = inhibition, usual class: activators; also: % of control where 0% means no effect; nearly all actives have a fitted effect of over 60% in size
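Cells were plated at 1500 per well in reduced-serum medium with 10% FBS and left 2 h. Compound in DMSO was then added for 24 h at 37 °C. Reporter signal was read by luminescence after 10 min with luciferase detection reagent.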
FLuc modulator – counter-screen for miR-21 project: firefly luciferase inhibitors or activators; P08659; purified FLuc, Km substrates, luminescence inhibition; Potency, µM (top dose mostly 57.5 µM), for inactives: at the top dose activity change, negative = inhibition, most hits filed as inhibitors; actives 6.9% (n = 360,000); AID 588342;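 also: plate controls were vehicle for no effect and reference inhibitor for full effect; nearly all actives have a fitted effect of over 55% in size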
Target sequence (P08659 whole entry, looked up): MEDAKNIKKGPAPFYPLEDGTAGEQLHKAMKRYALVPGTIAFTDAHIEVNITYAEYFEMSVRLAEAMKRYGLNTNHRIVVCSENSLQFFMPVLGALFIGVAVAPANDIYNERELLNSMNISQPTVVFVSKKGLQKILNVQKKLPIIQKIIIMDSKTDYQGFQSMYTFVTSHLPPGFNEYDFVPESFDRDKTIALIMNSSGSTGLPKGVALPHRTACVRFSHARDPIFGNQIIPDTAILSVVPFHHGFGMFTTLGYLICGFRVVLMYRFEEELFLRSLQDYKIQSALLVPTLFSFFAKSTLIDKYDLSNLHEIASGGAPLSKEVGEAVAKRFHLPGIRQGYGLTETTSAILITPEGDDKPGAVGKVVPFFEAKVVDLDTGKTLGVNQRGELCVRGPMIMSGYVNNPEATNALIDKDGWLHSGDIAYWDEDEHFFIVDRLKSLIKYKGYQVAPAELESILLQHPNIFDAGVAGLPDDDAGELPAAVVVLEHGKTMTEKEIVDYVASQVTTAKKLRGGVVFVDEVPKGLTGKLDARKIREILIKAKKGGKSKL
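Biochemical qHTS of compounds, final roughly 60 µM downward over six points, against 10 nM purified firefly luciferase using Km concentrations of substrates (10 uM D-luciferin, 10 uM ATP) in Tris acetate pH 7.5 buffer; luminescence output.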
NPC1 promoter act – NPC1 promoter activation; actives 2.4% (n = 320,000); AID 485313; Huh7 NPC1 promoter luciferase reporter, 24 h; Potency, µM (highest dose often 9.22 µM), without a hit: at the highest dose activation, most hits filed as activators; also: % of control where 0% means no effect; nearly all actives have a fitted effect of over 60% in size
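Compounds in DMSO were transferred onto Huh7 NPC1-luciferase reporter cells pre-incubated 2 h; after 24 h at 37 °C, Amplite reagent was dispensed and luminescence recorded 10 min later.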
Active calls of the source: *; ? = inconclusive; / = no result given; [ ] = another dose, or the depositor's remark. Compounds with a hit are over-represented: about 7.5% of the library has one in this group of screens. Calls follow the shape of the dose curve; as a rule, active = well fitted curve in the direction sought with a large enough effect; inconclusive = small, poorly fitted or top-dose-only effect, or another doubt; inactive = no such curve, though single readings can be large; an effect the other way counts as inactive or inconclusive. Potency is read from the fitted curve at half-maximal effect.

SMILES	SMN2 splice enh	ELG1 genotoxic	Rab9 prom act	FLuc modulator	NPC1 promoter act
CCOc1ccc(N(CC(=O)NC2CCCC2)C(=O)CSc2nnc(COc3ccccc3)o2)cc1	-11%	-5%	1%	-6%	1%
COc1ccc(NC(=O)CSc2nnc(NC(=O)C3CCC3)s2)c(OC)c1	/	-3%	-1%	-2%	-2%
CCOc1ccccc1N/C=C(\C#N)c1nc2ccccc2n1C	3%	13%	1%	-17%	-7%
COc1ccc(/C=C\C(=O)NCC(=O)N/N=C/c2cccc(OC)c2O)cc1	/	-2%[9.26 µM]	-1%	-4%	2%
O=C(Nc1ccc(Cl)cc1C(=O)NCC1CCCO1)c1ccc(Cl)cc1Cl (configuration not stated)	5%	-3%	-2%	?	-4%
O=C(N/N=C/C(Br)=C/c1ccccc1)c1cccs1	/	?	0.89µM*	1.5µM*	2.2µM*
Cc1ccn2c(=O)nc(SCC(=O)c3ccc(Cl)cc3)nc2c1	/	?	2%	-14%	0%
CC(C)c1ccc(C(=O)NNC(=O)C2C3CCC(C3)C2C(=O)O)cc1 (configuration not stated)	/	4.6µM*	1.3µM*	7.6µM*	0.5µM*
CN1c2ccccc2C(C)(C)C12CC(c1ccc(S(=O)(=O)N3CCCCC3)cc1)=NO2 (configuration not stated)	1.1µM*	-5%	8%	-1%	-5%
C#CCn1cc(C=C2C(=O)c3ccccc3C2=O)c2ccccc21	22%	17%	3%	2.4µM*	18%
Clc1cccc(Cl)c1C1=NOC(c2nnc(-c3ccccc3)o2)C1 (configuration not stated)	/	16%	?	19µM*	30%
O=C(Nc1nnc(SCC(=O)N2CCCc3ccccc32)s1)c1cccc2ccccc12	-9%	-6%	7%	?	8%
O=C(Nc1ccc([N+](=O)[O-])cc1)c1cn(-c2ccccc2)nc1-c1cc2ccccc2o1	2%	?	-2%	4%	-1%
COc1ccc(N=C2NC(=O)/C(=C/c3ccc(O)c(OC)c3)S2)cc1	-14%	12%	-2%	?	-5%
CCS(=O)(=O)Nc1cc(C(=O)O)ccc1C	9%	0%	-8%	0%	-1%
O=C(CSc1ncccc1C(=O)O)c1ccccc1F	9%	3%	20%	?	10%
O=C(Oc1ccc2c3c(c(=O)oc2c1)CCC3)c1ccco1	13%	8%	0%	13µM*	1%
O=C(COc1ccccc1)Nc1ccncc1	/	-1%	-3%	-10%	-2%
O=c1c(C(c2ccccc2)c2c(O)sc3ccccc3c2=O)c(O)sc2ccccc12	-25%	-17%	-3%	12µM*	1%
CCOC(=O)N1CCN(c2ccc(C(=O)CC)cc2F)CC1	-11%	7%	-4%	-1%	0%
CCN(c1ncnc2c1cnn2-c1cccc(Cl)c1)C1CCCCC1	/	/	/	3.8µM*	/
O=C(NNC(=O)c1cc(-c2cccnc2)nc2ccccc12)Nc1ccc(Cl)cc1	-3%	-8%	26%	24µM*	13%
CCOC(=O)c1c(C)[nH]c(C)c1S(=O)(=O)N1CCC(C(=O)N2CCN(c3cccc(C)c3)C(C)C2)CC1 (configuration not stated)	/	/	/	-3%	/
CCC(/C=C1\Sc2ccc(OC)cc2N1CCO)=C\c1sc2ccc(OC)cc2[n+]1CCO	-74%	-11%	-9%	15µM*	-4%
COc1ccc(NC(=O)O/N=C/c2c(C)nn(C(C)(C)C)c2C)cc1	/	1.6µM*	0.32µM*	0.38µM*	0.35µM*
SMILES	SMN2 splice enh	ELG1 genotoxic	Rab9 prom act	FLuc modulator	NPC1 promoter act
O=C1OC(c2ccccc2)=C/C1=C/c1cccs1	7%	2%	3%	0.67µM*	3%
Cc1cccc(C)c1NC(=O)c1cnn(-c2ccccc2)c1C	/	-5%	-3%	-16%	0%
CC(=O)c1cc(C#N)c(SCc2ccccc2C#N)nc1C	13%	0%	3%	15µM*	0%
O=C(Nc1cccc(S(=O)(=O)NC2=NCCC2)c1)c1ccc(OC(F)F)cc1	/	0%	0%	11µM*	-3%
Cc1cc(C(=O)OCC(=O)c2ccc3c(c2)OCCO3)c(C)o1	-16%	8%	8%	9.5µM*	?
CCC1=C2CC[C@H]3C(=O)NC(=O)[C@H]3[C@H]2[C@@]2(C)C(=NCCc3c[nH]c4ccccc34)OC(=O)N2C1=O	-24%	/	/	/	/
COc1ccccc1N=Nc1c(C)[nH]n(-c2ccccc2)c1=O	/	-3%	?	11µM*	?
Cc1cc(C)cc(O)c1	7%	/	/	/	/
O=C1C(C2=NC(C(=O)O)C3C(=O)N(c4ccccc4)C(=O)C23)=C(O)c2ccccc21 (configuration not stated)	-7%	-4%	0%	12µM*	-1%
O=C(CSc1nnc(-c2cccs2)o1)N1CCCCC1	13µM*	9.2µM*	1.6µM*	21µM*	2.5µM*
CC1CCN(C(=S)Nc2ccc(SC(F)F)cc2)CC1	22µM*	9%	27%	1.1µM*	?
Nc1nc(SCC(=O)NC2CCCCC2)n[nH]1	/	-4%	0%	-1%	-4%
Cc1onc(-c2ccccc2Cl)c1C(=O)OCC(=O)N1CCN(c2ccccc2)CC1	/	-6%	3%	-3%	-11%
CC(/C=N/NC(=O)CSc1ccccn1)=C\c1ccc(C(C)C)cc1	?	?	22%	?	?
COc1ccc(Br)cc1CNC(=O)CN1C(=O)c2cccnc2Oc2ccc(C)cc21	/	/	/	-13%	/
CC1CCN(C(=O)Cn2c(=O)n(Cc3ccco3)c(=O)c3sccc32)CC1	/	0%	5%	-4%	2%
Cc1ccc(/C=N/c2sc(Cc3ccccc3)c(C)c2C(N)=O)o1	22%	0%	2%	-6%	0%
CCCCOC(=O)Nc1ccc2c(C)cc(=O)oc2c1	11µM*	18µM*	1.4µM*	6µM*	1.8µM*
O=C(COc1ccccc1)NCCSCc1ccccc1Cl	/	17%	7%	27µM*	20%
COc1cc(/C=N/Nc2ccc(Cl)c(C(=O)O)c2)ccc1OC(=O)c1cccs1	17%	11%	?	24µM*	22%
O=C(CN1C(=O)/C(=C/c2ccccc2)SC1=S)NC1CCS(=O)(=O)C1 (configuration not stated)	/	-1%	0%	-18%	-8%
Cc1cccc(Cn2c(=O)n(CCC(=O)NCc3ccc4c(c3)OCO4)c(=O)c3sccc32)c1	-13%	/	/	0%	/
Cc1ccc(-c2nc(CS(=O)(=O)CC(=O)NCCc3ccccc3)c(C)o2)cc1	6%	/	/	3%	/
Cc1cc(Nc2ccc(Cl)cc2)n2cnnc2n1	3%	/	/	-7%	/
Cc1ccc(NC(=S)N2CCCC(CO)C2)c(C)c1 (configuration not stated)	/	10%	?	17µM*	17%
Cc1ccccc1/C=N/Nc1ncnc2nc[nH]c12	/	?	?	15µM*	?
Cc1ccc(NC(=O)c2noc3c2CCC3)cc1C	2.8µM*	?	0.63µM*	2.4µM*	3.2µM*

Compound activity (PubChem)
